# The list is not random: actives were taken first. Their share in the collection is about 14%.
# Pf growth 48h = Primary qHTS for delayed death inhibitors of the malarial parasite plastid, 48 hour incubation; Potency, µM (series often up to 28.7 µM), for inactives: top-dose activity change, negative = inhibition, usual class: inhibitors; hit rate 5.9% among 310,000; P. falciparum luciferase growth in erythrocytes, 48 h; also: potency is read from the fitted curve at half-maximal effect
#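 Growth was read as firefly luciferase luminescence after a 48 h, 37 C, 5% CO2 exposure of compounds to reporter-bearing P. falciparum cultures (0.1% parasitemia, 2% hematocrit final) in Albumax-supplemented RPMI 1640.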
# HCMV antiviral = qHTS Assay for inhibitors of the human cytomegalovirus (HCMV). HFF cells, HCMV-luciferase reporter, 72 h; active compounds read low. activity change, negative = inhibition, % at 57.5 µM. hit rate 4.5% among 410,000. AID 1259415, 2018; in the data active = activity change below about -60%; inconclusive = no clear call, values can overlap the other calls; inactive = above about -39%
#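 Luciferase read-out from HCMV-luciferase-infected HFFs (MOI 1 PFU/cell) 72 h post infection at 37C; compounds added after 16 h cell attachment; activity normalized between buffer-only basal and Salinomycin (10uM) inhibitor controls.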
# Pf growth 96h = Primary qHTS for delayed death inhibitors of the malarial parasite plastid, 96 hour incubation | Potency, µM (doses to about 28.7 µM), inactives show at the top dose activity change, negative = inhibition, usual class: inhibitors | P. falciparum luciferase reporter growth, 96 h | hit rate 6.9% among 320,000; also: potency is read from the fitted curve at half-maximal effect
#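 Delayed-death screen, second-generation endpoint: infected erythrocytes, 2% hematocrit, 0.05% parasitemia final; 96 hours at 37 C, 5% CO2; luciferase detection reagent; luminescence decrease equals reduced growth.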
# Sm TGR inh = qHTS Assay for the Inhibitors of Schistosoma Mansoni Peroxiredoxins. Schistosoma mansoni thioredoxin glutathione reductase (TGR), Q962Y6. purified TGR, DTNB reduction, TNB absorbance 405 nm. Potency, µM (highest dose often 114 µM), without a hit: at the top dose activity change, negative = inhibition, hits mostly inhibitors. hit rate 3% among 360,000. AID 485364, 2010; also: potency is read from the fitted curve at half-maximal effect; nearly all actives have a fitted effect of over 60% in size
#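 First, TGR (20 nM dispensed) and NADPH were mixed with compound. Second, a 15 min room-temperature incubation followed. Third, further NADPH and then DTNB were added to start the reaction. Finally, TNB absorbance was monitored kinetically.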
# Giardia FBPA inh = qHTS Assay for Inhibitors of Fructose-1,6-bisphosphate Aldolase from Giardia Lamblia | Potency, µM (doses to about 59.6 µM), for the others: at the highest dose activity, negative = inhibition, most hits filed as inhibitors | purified Giardia FBPA | hit rate 0.71% among 290,000 | A8B2U2; also: potency is read from the fitted curve at half-maximal effect; nearly all actives have a fitted effect of over 55% in size
# Target sequence (A8B2U2 whole entry, looked up): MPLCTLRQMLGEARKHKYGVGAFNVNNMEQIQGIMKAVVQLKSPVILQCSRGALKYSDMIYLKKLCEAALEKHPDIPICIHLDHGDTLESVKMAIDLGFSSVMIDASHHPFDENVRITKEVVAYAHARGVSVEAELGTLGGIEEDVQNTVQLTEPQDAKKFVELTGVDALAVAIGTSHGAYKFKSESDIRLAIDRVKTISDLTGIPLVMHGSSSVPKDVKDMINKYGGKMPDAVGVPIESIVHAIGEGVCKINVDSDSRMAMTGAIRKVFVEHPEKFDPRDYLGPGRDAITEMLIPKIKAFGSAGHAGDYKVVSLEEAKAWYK
#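 Giardia FBPA (40 nM reagent) was preincubated 10 min at RT with compound (up to 57.5 uM final), then substrate plus GAPDH/TPI/NAD/arsenate coupling system with diaphorase/resazurin was added; resorufin fluorescence (525/598 nm) was read after 20 min.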
# The depositor's hits bear a star; u = inconclusive; x = no result shown; [ ] = another dose, or the depositor's remark. Unless noted, calls follow the shape of the dose curve; as a rule, active = well fitted curve in the direction sought with a large enough effect; inconclusive = small, poorly fitted or top-dose-only effect, or another doubt; inactive = no such curve, though single readings can be large; an effect the other way counts as inactive or inconclusive. % is scaled to controls: 0 for no effect and ±100 for the full control effect.
SMILES,Pf growth 48h,HCMV antiviral,Pf growth 96h,Sm TGR inh,Giardia FBPA inh
CCc1cc(-c2[nH]ncc2-c2nc3ccccc3n2C)c(O)cc1O,-18%,14,-25%,12%,-25%
O=c1cc(-c2ccccc2)[nH]n1-c1ccc([N+](=O)[O-])cc1,u,-95*,u,3%,0%
CC(C)c1ccc(NC2=NCC(=O)N2Cc2cccs2)cc1,10%,-60*,30%,x,-15%
COc1ccc(S(=O)(=O)N2CCN(C(=O)c3cc(-c4ccc(C)cc4)n[nH]3)CC2)cc1,u,u,0%,-1%,-2%
Cc1ccc(-c2cc(C(=O)NCc3ccco3)c3ccccc3n2)o1,-17%,-28,10%,18µM*,-9%
CCN1CCN(C(c2cccc(F)c2)c2c(O)cc(C)n(CCOC)c2=O)CC1 (centres undefined),x,-9,x,4µM*,x
COc1ccc(NC(=O)C(c2ccc(OC)cc2)n2c(=O)c(-c3cc4ccccc4[nH]3)nc3ccccc32)cc1 (centres undefined),x,53,x,x,x
Cc1ccc2cc(-c3noc(C(C)(C)C)n3)c(=O)[nH]c2c1,u,-15,18%,-4%,1%
COCCNC(=O)NC(=O)CN1C(=O)NC(Cc2c[nH]c3ccccc23)C1=O (centres undefined),10%,9,38%,-1%,2%
Cc1cc2[nH]c3c(c[n+](C)c4ccccc34)c2cc1C,0.47µM*,-98*,u,4%,-19%
COCCn1c(C)cc(O)c(C(c2ccccc2)N2CCCCC2)c1=O (centres undefined),x,u,x,-3%,x
CCc1cccc(NS(=O)(=O)c2csc(C(N)=O)c2)c1,0%[0.00184 µM],-38,-15%,-5%,4%
O=c1[nH]c(/C=C\c2ccccc2F)nc(O)c1[N+](=O)[O-],-9%,14,13µM*,-25%,-11%
O=C1CN(C(=O)c2ccccc2Br)C(c2ccc(F)cc2)c2cc(F)ccc2N1 (centres undefined),-7%,-2,3%,-24%,0%
CCOC(=O)COc1coc(CN2CCN(c3ccccc3)CC2)cc1=O,10%,-61*,u,-9%,x
Cc1cc(C)c(C)c(S(=O)(=O)NCc2ccc(C(=O)N3CCCC3)cc2)c1C,6.6µM*,1,u,9%,5%
CCN1CCCC1CN(Cc1cc2ccc(C)cc2[nH]c1=O)C(=S)Nc1ccc(OC)cc1OC (centres undefined),u,-37,19%,6%,u
Cn1c(NCc2ccco2)nc2c1c(=O)n(Cc1ccc(Cl)cc1Cl)c(=O)n2C,-24%,x,x,-18%,2%
Cc1cccc(N2CCN(C(=O)CCCn3c(=O)[nH]c4ccsc4c3=O)CC2)c1C,x,1,x,1%,x
CC12CCC(=O)N1C(C(=O)Nc1cc(S(=O)(=O)N3CCCCCC3)ccc1OCC(F)(F)F)CS2 (centres undefined),u,75,u,6%,5%
CCc1c(C)nc(SCC(=O)N2CCCCC2C)[nH]c1=O (centres undefined),-1%,4,7.4µM*,10%,-3%
Nc1ccc(Nc2nc(-c3cc4ccccc4oc3=O)cs2)cc1,71%,-61*,u,1%[57.1 µM],-4%
CC1OC(OC2C(O)CC(OC3C(O)CC(OC4CCC5(C)C(CCC6C5CCC5(C)C(C7=CC(=O)OC7)CCC65O)C4)OC3C)OC2C)CC(O)C1O (centres undefined),15µM*,x,4.8µM*,x,9%
N#CCC(CNc1ncc(C(F)(F)F)cc1Cl)OC(=O)c1ccc(Cl)cc1Cl (centres undefined),2.9µM*,-25,2.3µM*,16%,-9%
CCOC(=O)c1c(-c2ccccc2)oc2ccc(O)c(CN3CCCC3)c12,1.9µM*,-62*,1µM*,8%,3%
SMILES,Pf growth 48h,HCMV antiviral,Pf growth 96h,Sm TGR inh,Giardia FBPA inh
CCCCN(C=O)c1c(CC)nc2ccc(C(=O)NCc3ccc4c(c3)OCO4)cn12,x,-13,x,x,x
CC(=O)c1ccccc1OCC(O)CN1CCN(c2ccccn2)CC1 (centres undefined),-24%,-35,14%,-11%,x
Clc1ccc(-c2nnsc2SCc2ccccc2)cc1,-12%,1,-20%,-3%,-7%
O=C(NC(=S)NC1C2CC3CC(C2)CC1C3)c1ccccc1 (centres undefined),32%,41,10µM*,u,x
CCCNC(=O)c1cc2c(c(-c3cccc(-c4ccccc4F)c3)n1)[C@H](CCO)N(C(=O)CC1CC1)C2,x,10,x,x,x
c1ccc2c(NCCN3CCOCC3)nc(-c3ccoc3)nc2c1,x,x,x,x,0%
O=C(CCCN1Cc2ccccc2C1)c1ccc(F)cc1,20%,-21,5.2µM*,-6%,-2%
COCCn1c(=O)c(-c2cc(F)cc(F)c2)nc2cnc(Nc3cccc(OC)c3)nc21,x,x,x,x,-5%
Cc1nc(C)c(CCNS(=O)(=O)c2ccc(C)c(C)c2)s1,x,-12,x,6%,x
Cc1ccc(-n2nc3c(c2NC(=O)C(C)C)CS(=O)(=O)C3)c(C)c1,0.015µM*,52,u,6%,19%
Cc1ccccc1-c1cc2nc(C)c(C)c(=O)n2[nH]1,7.4µM*,73,3%,2%,u
O=C(O)c1ccc(CN2C(=O)c3cccc4c([N+](=O)[O-])ccc(c34)C2=O)cc1,21%,x,31%,18µM*,-14%
FC(F)(F)c1cccc(-c2nc3c(NCCc4ccccn4)nccc3[nH]2)c1,x,-3,x,x,x
CC(C)Cn1nc(NC(=O)C(C)(C)C)c2cc3ccccc3nc21,9.3µM*,u,u,0%,9%
COC(=O)C1(Cc2cc(-c3ccc([N+](=O)[O-])cc3)no2)CCN(C(=O)OC(C)(C)C)CC1,u,-20,u,20µM*,x
CC(C)NC(=O)NC1C2CC3CC(C2)CC1C3 (centres undefined),u,0,10µM*,89µM*,-1%
CCCCc1c(-c2ccc(OC)c(OC)c2)ncn1CCc1ccccc1OC,x,-94*,x,x,x
Cc1cc(C)n2nc(SC(C)C(=O)NC3CCCCC3C)nc2n1 (centres undefined),-2%,-11,-13%,3%,x
CC(C)OCCCN(CC(O)c1ccccc1)CC(O)c1ccccc1 (centres undefined),10µM*,u,u,-1%,-14%
Cc1ccc(Cl)cc1NC(=O)c1ccc(-c2nc(CSc3ccccc3)c(C)o2)cc1,x,u,x,-5%,x
C[C@@H]1C(c2cccc(Cl)c2)=NN(c2ccc(Br)cc2)[C@H]1C(=O)N1CCOC1=O,x,x,x,x,-15%
COc1ccccc1NC(=O)Cn1c(=O)n(-c2ccc(C)cc2)c(=O)c2c1cnn2C,x,17,x,9%,x
Cc1ccccc1NC(=O)c1ccc(F)c(S(=O)(=O)N(C)C2CCCCC2)c1,x,-94*,x,-4%,x

# Screens: PubChem, National Center for Advancing Translational Sciences (NCATS)
